A selection: hits, their analogues and other compounds. The true share with any hit is near 19%.
ELG1 DNA repair = ELG1-dependent DNA repair inhibition; HEK293T ELG1-luciferase reporter, luminescence, 16 h; DNA damage induced by 5-fluorouridine; Potency, µM (doses to about 46.1 µM), without a hit: at the highest dose activity change, negative = inhibition, most hits filed as inhibitors; 330,000 compounds, 2.3% hits; note: potency is the fitted concentration of half-maximal effect; nearly all actives have a fitted effect of over 55% in size
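Reporter activity after DNA damage by 5-fluorouridine is monitored. Compound-treated cells incubate 16 hr at 37 °C, then ONE-Glo is added for 30 min before luminescence reading.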
IL1B secr inh = inflammasome signaling inhibition, IL-1 beta readout; THP-1 LPS/ATP IL-1B secretion, AlphaLISA, 16 h; active compounds read low; activity change, % at 57.5 µM; 360,000 compounds, 4.7% hits; in the data active = activity change below about -50%; inconclusive = mostly about -30% to -49%
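THP-1 cells pretreated 1 hr with compounds (up to 57.5 uM final), then stimulated with LPS (250 ng/mL final) plus ATP (1.25 mM final); secreted IL-1B measured by AlphaLISA after 16 hr, decreased signal indicating inhibition.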
TDP1 cell noCPT = qHTS for Inhibitors of human tyrosyl-DNA phosphodiesterase 1 (TDP1): qHTS in cells in absence of CPT; DT40 Tdp1-/- hTDP1 cells, no CPT, ATP luminescence, 48 h; Potency, µM (highest dose often 46.2 µM), for inactives: at the highest dose activity change, negative = growth inhibition, most hits filed as inhibitors; 420,000 compounds, 15% hits; note: potency is the fitted concentration of half-maximal effect; nearly all actives have a fitted effect of over 55% in size
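Growth kinetics read by CellTiter-Glo luminescence after ≥48 hr at 37 °C. Cells: DT40 Tdp1-/- stably carrying human TDP1, 400 per well, compound exposure in the absence of CPT (DMSO vehicle).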
HT1080-NT tox = kills 2HG-producing HT-1080-NT fibrosarcoma cells; AID 686970; 360,000 compounds, 1.6% hits; HT-1080-NT fibrosarcoma viability, CellTiter-Glo ATP luminescence, 48 h; Potency, µM (doses to about 46.1 µM), for inactives: at the top dose activity, negative = less viability, actives largely listed as cytotoxic;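 note: NT is the 2HG producing partner of a matched IDH1 knockdown line; potency is the fitted concentration of half-maximal effect; 0% = DMSO-treated cells and -100% = media-only wells without cells; nearly all actives have a fitted effect of over 55% in size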
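Luminescent CellTiter-Glo readout after 48 hours of compound exposure at 37 degrees C defined viability of HT-1080-NT cells. Activity was normalized to DMSO wells and cell-free media wells; concentration-response curves were fitted and assigned curve classes.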
HT1080 IDH1KD tx = toxicity to HT-1080 IDH1 knockdown cells (counter line); AID 686971; HT-1080 IDH1 knockdown viability, ATP luminescence, 48 h; 360,000 compounds, 2% hits; Potency, µM (highest dose often 46.1 µM), without a hit: at the highest dose activity, negative = toxicity, usual class: cytotoxic;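 note: potency is the fitted concentration of half-maximal effect; 0% = DMSO wells and -100% = cell-free medium wells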
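After a 2 h attachment period, IDH1KD HT-1080 cells took pin-transferred compound for 48 h at 37 °C; ATP-based luminescence after 10 min room-temperature reagent incubation reported viability.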
DT40 TDP1 CPT = DT40-hTDP1 cell growth loss with CPT | AID 686979 | chicken DT40 Tdp1-/-;hTDP1 cells + 20 nM CPT, ATP luminescence, 48 h | Potency, µM (top dose mostly 46.2 µM), without a hit: at the top dose activity change, negative = growth inhibition, hits mostly inhibitors | 420,000 compounds, 12% hits; note: potency is the fitted concentration of half-maximal effect; nearly all actives have a fitted effect of over 55% in size
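Chicken DT40 Tdp1-/- cells complemented with human TDP1, 400 cells/well, exposed to compounds plus 20 nM camptothecin for at least 48 h at 37 C; viability read as ATP content by CellTiter-Glo luminescence.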
Numbers without * were called inactive; ? = inconclusive; . = no result given. Unless noted, calls come from the whole dose curve; as a rule, active = well fitted curve in the direction sought with a large enough effect; inconclusive = small, poorly fitted or top-dose-only effect, or another doubt; inactive = no such curve, though single readings can be large; an effect the other way counts as inactive or inconclusive. Unless noted, % is set by controls: 0 for no effect and ±100 for the full control effect.

SMILES | ELG1 DNA repair | IL1B secr inh | TDP1 cell noCPT | HT1080-NT tox | HT1080 IDH1KD tx | DT40 TDP1 CPT
CC(=O)Oc1ccc(/C=N/NC(=O)c2ccc(N(C)S(=O)(=O)c3ccccc3)cc2)cc1 | -1% | 3 | ? | -25% | -12% | 0%
CCc1nc(N)nc(N)c1-c1ccc(Cl)cc1 | -1% | -25 | 0.65µM* | 0.82µM* | 1.2µM* | 0.94µM*
CC(=O)c1ccccc1C(=O)N1CCCC(CNC(=O)c2ccc(F)cc2)C1 (configuration not stated) | . | 11 | 4% | 8% | 3% | -25%
CCN(CC)c1ccc(NC(=O)c2cccnc2)c(C)c1 | -7% | 39 | ? | 2% | -16% | ?
Clc1ccccc1OCCSc1nnc(-c2cccs2)o1 | . | . | -22% | . | . | -4%
CN(CC(=O)Nc1ccc(Cl)c(C(F)(F)F)c1)C(=O)c1ccccc1SCC(=O)N1CCCC1 | . | -12 | ? | -11% | -21% | 18µM*
CC(CCCCCCCCC(=O)O)N(CCO)C(=O)OC(C)(C)C (configuration not stated) | 16% | 30 | -22% | -2% | 9% | ?
CNC(=O)C[C@@H]1CC[C@@H]2[C@H](COC[C@H](O)CN2S(=O)(=O)c2ccccc2Cl)O1 | . | -1 | -5% | 14% | 15% | -3%
COC(=O)c1scc(-c2ccc(C)cc2)c1S(=O)(=O)Nc1cc(C)c(Cl)cc1OC | . | . | 23µM* | . | . | 4.6µM*
COc1cc(/C=N/NC(=O)c2ccc(CSc3nc4ccccc4[nH]3)cc2)cc(OC)c1OC | 7.3µM* | 6 | 13µM* | -7% | -19% | 18µM*
Cc1ccc(CNC(=O)CN2C(=O)CCn3nc(-c4ccccc4)cc32)cc1 | . | . | -17% | . | . | -15%
CCCCN(CCCC)CCCNC(=O)Cn1cc2c(n1)-c1c(oc(C(=O)N3CCCC3)c1C)CC2 | -4% | ? | ? | 0% | -5% | ?
Cc1cc(C)c(S(=O)(=O)Nc2ccc3c(c2)CCC3)c(C)c1 | -17% | ? | 18µM* | 23µM* | ? | ?
CCn1cc(CCC(=O)NC(C)c2ccccc2)c2ccccc21 (configuration not stated) | 18% | -10 | -4% | 2% | -8% | -13%
O=C(CSc1cccc[n+]1[O-])Nc1ccc([N+](=O)[O-])cc1Cl | -2% | 11 | ? | -11% | 0% | ?
CCN1CCN(c2nc(-c3ccccn3)nc3ccccc23)CC1 | ? | 40 | 21µM* | 8.9µM* | 10µM* | ?
CCOC(=O)Nc1ccc2c(c1)N(C(=O)CCN1CCOCC1)c1ccccc1S2=O (configuration not stated) | -16% | -63* | 5.8µM* | ? | -22% | 3.7µM*
Cc1ccc(C(C)C)c(OCC(=O)NCC(c2cccs2)N2CCOCC2)c1 (configuration not stated) | -14% | ? | 13µM* | -21% | -3% | 26µM*
CCc1noc(C)c1C(=O)OC(C)C(=O)Nc1cc([N+](=O)[O-])ccc1OC (configuration not stated) | -26% | 10 | ? | -12% | -4% | -30%
COc1cc(Nc2c3ccccc3nc3ccccc23)cc(OC)c1OC | -27% | -95* | 5.2µM* | 10µM* | ? | 7.3µM*
CCOc1ccc(NC(=O)C2CCCN(S(=O)(=O)c3ccc4c(c3)CCCN4C(C)=O)C2)cc1 (configuration not stated) | ? | -17 | -24% | 5% | -8% | 1%
O=C(/C=C/Nc1cccc(C(F)(F)F)c1)c1ccc(Oc2ncccn2)cc1 | 23% | 4 | 23µM* | 2% | 1% | ?
CCC(C)Sc1ccc(-c2nc3ccc(C)cn3c2NCc2ccccc2)cc1OC (configuration not stated) | ? | -100* | 16µM* | ? | ? | 21µM*
COc1ccccc1NC(=O)C1CCN(S(=O)(=O)c2ccc3c(c2)oc(=O)n3C)CC1 | . | . | ? | . | . | -15%
CC(=O)N(c1ccccc1)C1CC(C)N(C(=O)c2ccccc2)c2ccccc21 (configuration not stated) | -24% | 0 | 7.3µM* | -1% | 15% | 8.2µM*
